# From PubChem BioAssay AID1452 (National Center for Advancing Translational Sciences (NCATS), 2008)
# About 190 (0.13%) of roughly 150,000 compounds were called active. Roughly 2% stayed inconclusive and do not appear here. The entries come from a sample that favours actives as a whole. Unmarked numbers belong to inactive results. The call rests on the fitted dose curve; in most records, active means well fitted inhibition curve with a large enough effect; inconclusive means small, poorly fitted or top-dose-only effect; inactive means flat fitted curve, though single readings scatter.
# Target: Polyunsaturated fatty acid lipoxygenase ALOX12 (Homo sapiens) (UniProt P18054)
# Experiment: qHTS Assay for Inhibitors of 12-hLO (12-human lipoxygenase); further: nearly all actives have a fitted effect of over 55% in size
# Details: purified 12-hLO, xylenol orange hydroperoxide absorbance; series mostly up to 57.1 µM; activity change, negative = inhibition: at the top concentration
# Excerpt: Assay Provider: Holman, T.R., University of California, Santa Cruz Screening Center PI: Austin, C.P. Screening Center: NIH Chemical Genomics Center [NCGC] Human lipoxygenase 12hLO is a member of the closely related lipoxygenase family of enzymes which catalyze the site-specific oxidation of arachidonic acid to various hormone precursor molecules and as such is a candidate for drug development in a variety of disease areas, such as cancer and inflammation. Inhibition of 12hLO activity was screened by utilizing arachidonic acid as a substrate. The extent of hydroperoxide product formation was measured by a secondary chromogenic reaction in which xylenol orange (XO, Sigma-Aldrich, cat. number 39,818-7) reacts with the ferric ions produced from the reaction between the hydroperoxide and ferrous ions. The Fe(III)-XO complex is characterized with red-shifted absorbance at 560 nm. A purified preparation of human 12hLO was supplied by Professor Ted Holman, University of California, Santa Cruz.
# Assay Protocol: Buffer: 25 mM Hepes pH 7.0, 0.01% Triton X-100. Reagents/Controls: Buffer in columns 3 and 4 as negative control (no enzyme). Substrate solution: 40 uM arachidonic acid (Sigma-Aldrich, St. Louis, MO) final concentration dispensed throughout the plate. Enzyme: 150 nM 12hLO final concentration in columns 1, 2, 5-48. Column 1 is neutral (100% activity). Column 2 contained pin-transferred titration of NDGA (nordihidroguaiaretic acid, Sigma-Aldrich, N 5023, top concentration 20 mM in DMSO, then 1:3 dilution in duplicate). (Dilution factor: 23 nL into 4 uL.) Chromogenic detection reagent (divalent iron/xylenol orange, Fe-XO): 200 uM xylenol orange plus 300 uM ferrous ammonium sulfate prepared freshly in 50 mM sulfuric acid. Assay Steps: Three uL of enzyme were dispensed to 1536-well Greiner black clear bottom plates. Compounds and controls (23 nL) were transferred via Kalypsys PinTool. The plates were incubated for 15 min at room temperature, and then 1 uL of substrate solution was added to start the reaction. After room temperature incubation for 30 minutes, 4 uL of Fe-XO solution was added to each well and the plates were incubated for 30 min. The absorbance at 405 and 573 nm were measured using ViewLux (Perkin-Elmer) High-throughput CCD imager and absorbance protocol settings. The 573-to-405 absorbance ratio was used to compute reaction progress.
# On the % scale 0 is the no-effect control and ±100 the full control effect; potency means the concentration at half of the fitted maximal effect.
# Sequence of Polyunsaturated fatty acid lipoxygenase ALOX12 (Homo sapiens) (P18054 whole entry, looked up): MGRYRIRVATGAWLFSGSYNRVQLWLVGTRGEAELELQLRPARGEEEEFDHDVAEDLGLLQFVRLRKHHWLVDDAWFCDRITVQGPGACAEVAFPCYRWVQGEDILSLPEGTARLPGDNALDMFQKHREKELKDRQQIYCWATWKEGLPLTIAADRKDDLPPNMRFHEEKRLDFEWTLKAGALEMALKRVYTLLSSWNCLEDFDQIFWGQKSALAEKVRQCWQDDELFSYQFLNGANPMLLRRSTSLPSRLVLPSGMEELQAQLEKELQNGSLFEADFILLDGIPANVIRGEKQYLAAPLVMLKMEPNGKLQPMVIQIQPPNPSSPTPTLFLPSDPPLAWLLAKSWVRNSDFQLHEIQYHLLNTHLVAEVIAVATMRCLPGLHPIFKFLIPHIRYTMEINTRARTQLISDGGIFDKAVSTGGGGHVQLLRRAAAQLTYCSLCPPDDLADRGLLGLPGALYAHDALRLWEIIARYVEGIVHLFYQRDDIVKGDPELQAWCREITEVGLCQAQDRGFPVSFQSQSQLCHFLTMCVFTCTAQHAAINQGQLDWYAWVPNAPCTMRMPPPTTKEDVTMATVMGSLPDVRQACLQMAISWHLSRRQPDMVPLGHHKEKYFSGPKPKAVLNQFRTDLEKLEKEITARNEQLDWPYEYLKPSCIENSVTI
SMILES,"activity change, negative = inhibition",Potency
O=C(CN1C(=O)c2cccc3cccc(c23)C1=O)N1CCCCC1,-0.677%,
CCCCCCCC[C@@H](O)/C=C/C=C/C=C\[C@@H](O)CCCC(=O)O,-1.41%,
CC(=O)CC(c1ccccc1)C1C(=O)Oc2ccccc2C1=O (stereo unspecified),-0.392% [at 0.00818 µM],
COc1cc(OC)c2c(-c3cccc(-c4cccc(N)c4)c3)cc(=O)oc2c1,-1.39% [at 0.00818 µM],
CCOc1cc(/C=N/NC(=O)OC)ccc1OCCSc1ccc(Cl)cc1,-0.0265%,
COc1cccc(NC(=S)NCCCN2CCOCC2)c1,-0.748%,
COc1ccc(-c2nnc(SC(C)C#N)o2)cc1 (stereo unspecified),-9.79%,
CCOC(=O)C1=C(C)c2ccccc2OC1C(=O)OCC (stereo unspecified),1.63% [at 0.00818 µM],
COCOc1cc(OC)ccc1C(=O)/C=C/c1ccc([N+](=O)[O-])cc1,2.11%,
COc1ccc(C2CC(=O)Oc3ccc(C(C)(C)C)cc32)cc1 (stereo unspecified),-4.97% [at 0.00818 µM],
COc1ccc(CCNC(=O)/C(C#N)=C2\N=C(NC(=O)c3cccs3)c3ccccc32)cc1,0.415%,
C=CC1=C2C=C(C3CC3)N(C(CO)CO)C=C2C(=O)C(C)(OC(=O)c2ccco2)C1=O (stereo unspecified),3.57% [at 11.4 µM],
S=C(NCc1ccc(Cl)cc1)NC12CC3CC(CC(C3)C1)C2,,22.4 µM (active)
COc1ccc(C(=O)Nc2ccc(S(=O)(=O)NC(C)C)cc2)cc1,4.57%,
CCOc1ccc(N2C(=O)/C(=C/c3ccc(C)o3)N(C)C2=S)cc1,-4.46%,
COc1ccc(/C=C/C(=O)OCC(=O)Nc2cccc(Oc3ccccc3)c2)c(OC)c1,-1.67%,
COc1ccc(-n2c(=S)[nH]c3sc4c(c3c2=O)CCc2ccccc2-4)cc1,1.84%,
CC/C=C\C/C=C\C/C=C\C/C=C\C/C=C\C/C=C\CCC(=O)NC(C)C(=O)O (stereo unspecified),-0.133%,
CCc1nnc(NC(=O)CCN(c2ccc(C)cc2)S(=O)(=O)c2ccccc2)s1,-0.864%,

SMILES,"activity change, negative = inhibition",Potency
Cc1ccc(C)c(NC(=S)NNC(=O)c2csc(C)c2)c1,3.02%,
CCOC(=O)N1CCN(C(=O)C2CCN(Cc3ccc(OC)cc3OC)CC2)CC1,-2.84%,
COc1cc(NS(=O)(=O)c2ccc(N/C=C(\C=O)c3nc4cc(Cl)ccc4o3)cc2)nc(OC)n1,,15.8 µM (active)
CC(=O)c1ccc(NC(=S)NC(=O)CC(C)C)cc1,1.05%,
COc1ccc(-c2nc3c(c4c2C[C@H](c2ccccc2)OC4)CN(C(=O)c2ccco2)CC3)c(C)c1,3.56% [at 11.4 µM],
COC(=O)CCCC1=CC2=CC(=O)C(C)(OC(=O)c3cccs3)C(=O)C2=CN1c1ccc(CO)cc1 (stereo unspecified),-2.32% [at 11.4 µM],
O=C(OC1CCOC1=O)c1cccc(S(=O)(=O)Nc2ccc(F)cc2)c1 (stereo unspecified),1.87%,
CCCCC/C=C\C/C=C\C/C=C\CCCCCCC(N)=O,4.46%,
COc1ccc(CCNC(=O)COC(=O)C2CCCCC2)cc1,-0.0351%,
COc1cccc(-c2cc(=O)c3cc(NC(=O)c4ccc(C)cc4)ccc3[nH]2)c1,0.685% [at 0.00818 µM],
COC(=O)CCCC1=CC2=C(c3ccccc3)C(=O)C(C)(OC(=O)C3CCCC3)C(=O)C2=CN1c1ccc(OC)cc1 (stereo unspecified),-9.71% [at 11.4 µM],
CCCc1cc(-c2n[nH]c(=S)n2Cc2ccccc2)cs1,-10.4%,
COc1ccc(-c2cc(C(F)(F)F)nc(SCC(=O)Nc3ccc4c(c3)OCO4)n2)cc1OC,-2.21%,
Cc1c(/C=N/N2C(=O)C3C4C=CC(C4)C3C2=O)c2ccccc2n1C (stereo unspecified),-0.415%,
CCOC(=O)c1cnc2ccc(F)cc2c1Nc1ccc2c(c1)OCCO2,-1.08%,
CC(=O)c1c(C)[nH]c(C(=O)COC(=O)c2cccc(S(=O)(=O)N(C)c3ccccc3)c2)c1C,-3.3%,
CC(=O)CCC(=O)c1ccc2ccccc2c1,-1.87%,
Cc1ccc(S(=O)(=O)N2CCC(=O)N([C@H](COCc3ccccc3)Cc3ccccc3)CC2)cc1,0.261% [at 0.00818 µM],
C=CCn1c2ccccc2c2nnc(SCc3[nH]c(=O)[nH]c3C(=O)CCCCC(=O)OCC)nc21,-6.15%,

SMILES,"activity change, negative = inhibition",Potency
CCCC(=O)Nc1ccc(C(=O)N/N=C/c2ccc[nH]2)cc1,-0.0134%,
Cc1ccc(S(=O)(=O)Nc2nc(C)cc(N/N=C/c3ccc(O)cc3)n2)cc1,-3.75%,
COC(=O)N1C(/C=C/C=C/c2ccc(OC)cc2)=Cc2ccccc2C1CC(C)=O (stereo unspecified),1.56% [at 11.4 µM],
CCCCOc1ccc(C(=O)N/C(=C/C=C/c2ccccc2)C(=O)N2CCOCC2)cc1,-1.06%,
COc1ccc(C(=O)COC(=O)c2ccc3ccccc3n2)cc1,-2.31%,
C=CC(=O)c1ccc2ccccc2c1,,2.51 µM (active)
CC(=O)c1c(N2CCN(c3ccc(F)cc3)CC2)nc(=S)n(-c2ccccc2)c1C,-1.83%,
Cc1ccccc1C(CC(=O)c1cccs1)C(C#N)C#N (stereo unspecified),-3.86%,
COc1ccccc1N=Cc1c(O)c2ccccc2oc1=O,0.0273%,
COc1ccc(-c2c(C)cc3oc(=O)cc(-c4ccccc4)c3c2C)cc1C=O,-1.15% [at 0.00818 µM],
Cc1ccc(C(=O)COC(=O)CCN2C(=O)C3C4CC(C(Br)C4Br)C3C2=O)cc1 (stereo unspecified),-1.03%,
CCCCC/C=C\C[C@H](O)/C=C/C=C/C=C/[C@@H](O)CCCC(=O)O,4.92%,
CCOC(=O)c1c(NC(=O)C(C)Sc2c[nH]c3ccccc23)sc2c1CCC2 (stereo unspecified),-1.99%,
CCOC(=O)c1c(NC(=O)C2(C)Cc3ccccc3C(=O)O2)sc2c1CCCC2 (stereo unspecified),15.1%,
COCC(C)n1c(C)cc(C(=O)CSc2cc(C)c3ccccc3n2)c1C (stereo unspecified),1.24%,
CCCCC/C=C\C/C=C\CCCCCCCCCC(N)=O,1.17%,
COC(=O)C1(C(C)=O)CC2=CC[C@H]3C(=O)N(c4ccccc4)C(=O)[C@H]3[C@@H]2Cc2ccccc2[C@@H]1C[N+](=O)[O-] (stereo partly specified),0.0255%,
O=[N+]([O-])c1ccccc1SNc1ccccn1,2.54%,
